Reference: PubChem BioAssay
The other results are listed elsewhere or left out. Calls of active or inactive are those of the source. Unless noted, no stated cut-off is given here; in the data, active means activity above about 50%; inactive means the rest.

Tests used:
PEG-3 [1] = biological target: PEG-3 (UniProt Q6IN02); assay: Peg3 promoter luciferase inhibitors, potency, dose response, cell-based, HeLa, CREF/GAPDH counter-screen panel (AID 624167); conditions: HeLa PEG-Prom luciferase reporter, overnight, CREF/GAPDH counter-screens; run 1, dose range 1, at 100 µM (top of the series)
PEG-3 [2] = biological target: PEG-3 (UniProt Q6IN02); assay: as above; conditions: HeLa PEG-Prom luciferase reporter, overnight, CREF/GAPDH counter-screens; run 2, dose range 1, at 100 µM (top of the series)
Rat fibroblasts (CREF) [3] = assay: as above; conditions: CREF/GAPDH counter-screens; run 1, dose range 1, at 100 µM (top of the series)
Rat fibroblasts (CREF) [4] = assay: as above; conditions: CREF/GAPDH counter-screens; run 2, dose range 1, at 100 µM (top of the series)
[5] = biological target: Tumor necrosis factor receptor superfamily member 10B (Homo sapiens) (UniProt O14763); assay: caspase-8 TRAIL sensitization, hit retest, confirmation, cell-based, NB7+caspase-8, with/without TRAIL, luminescence panel (AID 651596); conditions: NB7 neuroblastoma + caspase-8, TRAIL sensitization, luminescence viability, with TRAIL, mean of runs, at 10 µM, stronger effect = higher value
[6] = as above; conditions: NB7 neuroblastoma + caspase-8, without TRAIL, luminescence viability, without TRAIL, mean of runs, at 10 µM
[7] = inhibitors of PAF-induced NFkB signaling in CF airway cells, dose response, cell-based, uHTS hits, panel, cytotoxicity readout (AID 624344); conditions: CF bronchial epithelial cells, PAF-induced NFkB reporter inhibition, with PAF, run 1; at 79 µM (top of the series)
[8] = as above; conditions: CF bronchial epithelial cells, PAF-induced NFkB reporter inhibition, with PAF, run 2; at 79 µM (top of the series)
[9] = HIF-2a reporter inhibitor retest, confirmation, luminescence, 786-0 RCC cells (AID 651580;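 active means mean inhibition across four replicates of at least 40 percent at the single tested concentration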); conditions: HIF-2a luciferase reporter luminescence, overnight, at 18.8 µM, stronger effect = higher value
[10] = HIF-1a luciferase reporter signal reduction – MiaPaCa-2 cells, single concentration, counter-screen for HIF-2a inhibitor project, confirmation (AID 651589;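 active means mean inhibition of the reporter signal across four replicates at the single tested dose of 50% or more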); conditions: MiaPaCa-2 HIF-1a luciferase reporter, desferoxamine, overnight; at 18.8 µM; stronger effect = higher value

Sequence of PEG-3 (Q6IN02 whole entry, looked up): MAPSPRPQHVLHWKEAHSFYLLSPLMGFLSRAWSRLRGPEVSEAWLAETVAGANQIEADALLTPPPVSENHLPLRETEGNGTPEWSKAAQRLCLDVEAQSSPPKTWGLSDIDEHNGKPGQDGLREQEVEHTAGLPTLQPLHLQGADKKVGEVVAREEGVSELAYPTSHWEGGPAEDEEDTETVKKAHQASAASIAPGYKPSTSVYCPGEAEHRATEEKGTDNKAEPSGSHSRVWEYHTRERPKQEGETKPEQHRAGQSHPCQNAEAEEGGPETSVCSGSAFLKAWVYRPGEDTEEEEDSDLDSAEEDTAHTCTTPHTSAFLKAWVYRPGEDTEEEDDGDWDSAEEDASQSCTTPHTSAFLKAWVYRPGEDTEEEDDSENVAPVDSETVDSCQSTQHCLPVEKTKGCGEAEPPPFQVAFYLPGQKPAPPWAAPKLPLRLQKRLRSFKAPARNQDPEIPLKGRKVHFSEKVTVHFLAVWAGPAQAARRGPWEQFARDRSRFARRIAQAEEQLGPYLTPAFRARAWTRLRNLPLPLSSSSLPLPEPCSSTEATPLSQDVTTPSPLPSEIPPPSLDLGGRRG
Sequence of Tumor necrosis factor receptor superfamily member 10B (Homo sapiens) (O14763 whole entry, looked up): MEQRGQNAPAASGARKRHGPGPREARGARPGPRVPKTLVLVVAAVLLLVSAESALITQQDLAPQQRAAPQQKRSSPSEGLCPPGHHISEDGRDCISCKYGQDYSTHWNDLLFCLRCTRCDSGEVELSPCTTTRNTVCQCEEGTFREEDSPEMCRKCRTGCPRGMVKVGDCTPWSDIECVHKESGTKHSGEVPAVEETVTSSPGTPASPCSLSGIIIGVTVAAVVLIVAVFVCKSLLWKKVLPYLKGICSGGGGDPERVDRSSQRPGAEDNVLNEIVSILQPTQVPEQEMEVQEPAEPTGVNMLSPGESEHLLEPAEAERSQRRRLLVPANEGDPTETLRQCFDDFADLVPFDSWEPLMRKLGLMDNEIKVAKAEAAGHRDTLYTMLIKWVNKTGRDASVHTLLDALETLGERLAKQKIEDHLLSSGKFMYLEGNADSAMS

## CCC(c1nnnn1-c1ccc2c(c1)OCCO2)N1CCC(n2c(=O)[nH]c3ccccc32)CC1 (stereo not drawn)
PEG-3 [1]
  inhibition: 101%
PEG-3 [2]
  inhibition: 102%
Rat fibroblasts (CREF) [3]
  inhibition: 76.5%
Rat fibroblasts (CREF) [4]
  inhibition: 63.2%

## C[C@@H]1O[C@@H](O[C@@H]2C=C3CCC4C(CC[C@]5(C)[C@@H](c6ccc(=O)oc6)CC[C@]45O)[C@@]3(C)CC2)[C@H](O)[C@H](O)[C@H]1O (stereo partly drawn)
PEG-3 [1]
  inhibition: 99.3%
PEG-3 [2]
  inhibition: 98.5%
[5]
  activity: 82.2%
[6]
  activity: 91.8%

## COc1ccc(Oc2cc(NC(=O)c3nn(C)cc3[N+](=O)[O-])cc([N+](=O)[O-])c2)cc1
[7]
  inhibition: 113%
[8]
  inhibition: 101%
[5]
  activity: 94.2%
[6]
  activity: 97.4%

## C=CC[C@@H](CC/C=C/C=C/CC/C=C\[C@@H]1CSC([C@@H]2C[C@@H]2C)=N1)OC
[7]
  inhibition: 91.9%
[8]
  inhibition: 64.9%

## CC(=O)c1c(C)n(C2CCCCC2)c2ccc(O)cc12
[7]
  inhibition: 95.6%
[8]
  inhibition: 102%

## C[C@H]1C[C@@H](C)C(=O)[C@@H]([C@H](O)CC2CC(=O)NC(=O)C2)C1
[7]
  inhibition: 107%
[8]
  inhibition: 113%

## C[C@H]1CCCC(=O)CCC/C=C/c2cc(O)cc(O)c2C(=O)O1
[7]
  inhibition: 102%
[8]
  inhibition: 114%

## O=c1[nH]c2ccccc2n1C1CCN(C(c2cccc3ccccc23)c2nnnn2Cc2ccccc2)CC1 (stereo not drawn)
[7]
  inhibition: 103%
[8]
  inhibition: 101%

## CC(C)(O)/C=C/C(=O)C(C)(O)C1C(O)CC2(C)C3CC=C4C(C=C(O)C(=O)C4(C)C)C3(C)C(=O)CC12C (stereo not drawn)
[5]
  activity: 46.5%
[6]
  activity: 81.1%

## N#Cc1c(Br)n(C2OC(CO)C(O)C2O)c2ncnc(N)c12 (stereo not drawn)
[7]
  inhibition: 106%
[8]
  inhibition: 107%

## CCC(C)C1NC(=O)C(NC(=O)C(CC(C)C)N(C)C(=O)C2CCCN2C(=O)C(C)O)C(C)OC(=O)C(Cc2ccc(OC)cc2)N(C)C(=O)C2CCCN2C(=O)C(CC(C)C)NC(=O)[C@H](C)C(=O)[C@H](C(C)C)OC(=O)CC1O (stereo partly drawn)
[5]
  activity: 96.9%
[6]
  activity: 98.2%

## N#CC1c2ccccc2-n2nncc2CN1Cc1cc(Cl)cc(Cl)c1 (stereo not drawn)
[7]
  inhibition: 91.8%
[8]
  inhibition: 95.5%
[5]
  activity: 55.8%
[6]
  activity: 86.4%

## COc1ccc(-n2nnnc2C(CCc2ccccc2)N2CCC(n3c(=O)[nH]c4ccccc43)CC2)cc1 (stereo not drawn)
[7]
  inhibition: 103%
[8]
  inhibition: 101%
[5]
  activity: 91.1%
[6]
  activity: 88.8%

## COc1cc2c(c(OC)c1O)-c1ccc(OC)c(=O)cc1C(NC(=O)C(F)(F)F)CC2 (stereo not drawn)
[7]
  inhibition: -39.2%
[8]
  inhibition: 24.5%

## NC(=Nc1ccccc1)NN=Cc1c[nH]c2ccccc12
[7]
  inhibition: 94.3%
[8]
  inhibition: 116%

## CCC(C)(O)C(=O)OC1C(=O)OC2CC3C(C)=CC(=O)C(O)C3(C)C3C4(O)OCC23C1C(C)C4O (stereo not drawn)
[9]
  inhibition: 55.2% (active)
[10]
  inhibition: 101% (active)

## COC1C(O)C(C)OC(OC2CCC3(C=O)C(CCC4C3CCC3(C)C(C5=CC(=O)OC5)CCC43O)C2)C1O (stereo not drawn)
[9]
  inhibition: 40% (inactive)
[10]
  inhibition: 105% (active)
[5]
  activity: 85.2%
[6]
  activity: 91.8%

## CC(=O)OCC12CC(OC(=O)CC(C)C)C(C)=CC1OC1C(O)C(OC(C)=O)C2(C)C12CO2 (stereo not drawn)
[5]
  activity: 93%
[6]
  activity: 97.6%

## COc1ccc(-n2nnnc2C(c2cccc(OC)c2OC)N2CCC(n3c(=O)[nH]c4ccccc43)CC2)cc1 (stereo not drawn)
[7]
  inhibition: 99.3%
[8]
  inhibition: 97.4%

## CC1=CC2OC3CC4OC(=O)C=CC=CC(=O)OCCC(C)C(O)C(=O)OCC2(CC1O)C4(C)C31CO1 (stereo not drawn)
[5]
  activity: 92.9%
[6]
  activity: 96.9%

## CC1CC(C)CC(C)C(O)C(C#N)=CC=CCC(C2CCCC2C(=O)O)OC(=O)CC(O)C(C)C1 (stereo not drawn)
[5]
  activity: 94%
[6]
  activity: 98.7%

## C=C1C(=O)OC2CC3(C)OC3CCC(C)=CC(OC(C)=O)C12 (stereo not drawn)
[7]
  inhibition: 93.9%
[8]
  inhibition: 99.9%

## CCOC(=O)[C@]12Cc3ccccc3[C@H]1N(C1CCCCC1)C(=O)c1cc(OC)ccc12
[9]
  inhibition: 93.2% (active)
[10]
  inhibition: 106% (active)
[5]
  activity: 85.5%
[6]
  activity: 88%

## COc1cc2c(c(OC)c1OC)-c1ccc(O)cc1C(NC(C)=O)CC2 (stereo not drawn)
[7]
  inhibition: -101%
[8]
  inhibition: 0.843%

## COc1ccc2c(c1)[nH]c1c(C)nccc12
[7]
  inhibition: 113%
[8]
  inhibition: 97.6%

## COc1cc(C2c3cc4c(c(O)c3CC3COC(=O)C32)OCO4)cc(OC)c1OC (stereo not drawn)
[7]
  inhibition: 110%
[8]
  inhibition: 85%

## COc1ccc(CC2NCC(O)C2OC(C)=O)cc1 (stereo not drawn)
[5]
  activity: 90.1%
[6]
  activity: 93.8%

## COc1ccc(C(c2nnnn2-c2ccc(OC)cc2)N2CCC(n3c(=O)[nH]c4ccccc43)CC2)cc1 (stereo not drawn)
[7]
  inhibition: 98.8%
[8]
  inhibition: 103%

## COc1ccc(-n2nnnc2C(CCSC)N2CCC(n3c(=O)[nH]c4ccccc43)CC2)cc1 (stereo not drawn)
[7]
  inhibition: 97.9%
[8]
  inhibition: 108%

## O=c1[nH]c2ccccc2n1C1CCN(C(c2cc3ccccc3o2)c2nnnn2-c2ccc3c(c2)OCCO3)CC1 (stereo not drawn)
[7]
  inhibition: 103%
[8]
  inhibition: 104%
[5]
  activity: 81.4%
[6]
  activity: 83.5%

## COc1cc(C2c3cc4c(cc3CC3COC(=O)C32)OCO4)cc(OC)c1O (stereo not drawn)
[7]
  inhibition: -31.2%
[8]
  inhibition: -1.25%
